This note sets out measurements from PubChem BioAssay (Tox21).

Assay [1] can be described thus: Nuclear factor erythroid 2-related factor 2/antioxidant responsive element (Nrf2/ARE) small molecule agonists: qHTS cell viability counter screen in human keratinocytes (AID 1919968; active = well fitted curve in the direction sought with a large enough effect in the repeat runs; an effect the other way counts as inactive or inconclusive; also: nearly all actives have a fitted effect of over 55% in size). Summed up: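 After a 5 h attachment period, ARE-reporter keratinocytes were dosed with compounds in DMSO and then cultured 23 h at 37 C. Cell viability came from CellTiter-Fluor signal read after a further 1 h.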
On the technique in general: In qHTS, concentration-response curves come from the screen itself.

A short description of assay [2]: Nuclear factor erythroid 2-related factor 2/antioxidant responsive element (Nrf2/ARE) small molecule agonists: luciferase reporter gene qHTS assay in human keratinocytes (AID 1919969). Also: nearly all actives have a fitted effect of over 35% in size. On the technique in general: In a reporter assay the amount or activity of a reporter protein is the signal.
Assay [3] concerns the target Gonadotropin-releasing hormone receptor (Homo sapiens) (UniProt P30968). Description: Human gonadotropin-releasing hormone receptor (GnRHR) small molecule agonists, calcium flux assay in GnRHR-HEK293 cells (AID 1920063). Also: nearly all actives have a fitted effect of over 35% in size. Summed up: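 We seeded human GnRHR-expressing HEK293 cells for 18 hours, loaded them with calcium dye for an hour at 37 C, added test compounds, and recorded fluorescence intensity kinetically for three minutes.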

Assay [4] deals with KiSS-1 receptor (Homo sapiens) (UniProt Q969F8). Description: Human kisspeptin (KISS1R) small molecule agonists, calcium flux assay in KISS1R-HEK293 cells (AID 1920064; active = well fitted curve in the direction sought with a large enough effect in the repeat runs; an effect the other way counts as inactive or inconclusive). Put shortly:
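Kinetic calcium assay, 1 s sampling over 3 min at Ex/Em 480/540, in HEK293 cells engineered with human KISS1R; compounds delivered in DMSO after 1 h dye loading.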

Assay [5] is described as follows: G protein-coupled receptor (GPCR) small molecule agonists, calcium flux assay: HEK293 wild type cell line counter screen (AID 1920065). Put shortly: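 Calcium-sensitive dye, loaded 1 h at 37 C into cells cultured 18 h, reports compound-evoked calcium release as fluorescence (Ex/Em 480/540), measured over 3 min. Agonist mode; 15-point titrations, triplicate.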
For orientation: Calcium assays in cells follow changes in intracellular calcium, usually with a dye or a luminescent sensor.

Assay [6] can be described thus: p53 small molecule agonists, cell-based qHTS assay with human liver microsomes (AID 1963577). Also: potency is read from the fitted curve at half-maximal effect.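 As to activation: p53 response element beta-lactamase reporter cells with liver microsomes plus NADPH.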 Summed up:
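16 h, 37 C exposure of p53RE-bla cells to compounds with human liver microsomes and NADPH (0.5 mg/mL final each); detection via LiveBLAzer mixture, 2 h dark at room temperature.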

Assay [7] can be described thus: p53 small molecule agonists, cell-based qHTS assay with human liver microsomes: qHTS cell viability counter screen (AID 1963579). Also: nearly all actives have a fitted effect of over 45% in size. Put shortly: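 In this multiplexed counter screen, the reporter plates were subsequently treated with CellTiter-Glo so that cell viability, reflected by luminescence, could be recorded for p53RE-bla cells dosed 16 h with compounds under microsomal activation (HLM and NADPH).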

A short description of assay [8]: p53 small molecule agonists, cell-based qHTS assay with rat liver microsomes: qHTS cell viability counter screen (AID 1963580). Also: nearly all actives have a fitted effect of over 45% in size. Put shortly: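 Viability is assessed in parallel with the p53 reporter read: HCT-116 p53RE-bla cells receive compounds plus rat microsomes and NADPH (0.5 mg/mL final apiece), incubate 16 h at 37 C, and then CellTiter-Glo luminescence is recorded.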

Assay [9] is described as follows: p53 small molecule agonists, cell-based qHTS assay (AID 1963582; active = well fitted activation curve with a large enough effect in the signal ratio in the repeat runs, not every such curve was filed as active; the % refers to the signal ratio). Put shortly: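 In this cell-based concentration-response screen, a p53 response element drives beta-lactamase; cells received DMSO-borne compounds after 5 h culture and were incubated a further 16 h before FRET substrate development.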
Assay [10] has as its target 5-hydroxytryptamine receptor 2A (Homo sapiens) (UniProt P28223). Description: 5-hydroxytryptamine receptor 2A (HTR2A) small molecule antagonists, cell-based qHTS assay (AID 1963586). Also: nearly all actives have a fitted effect of over 45% in size. Summed up:
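Antagonist-mode intracellular calcium assay: DOI (4 nM) added after 5 min compound pre-incubation at room temperature to dye-loaded HTR2A-CHO cells. Fluorescence followed for 3 min, sampled every second.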

The target is the same in assay [11]. The assay can be described thus: 5-hydroxytryptamine receptor 2A (HTR2A) small molecule agonists, cell-based qHTS assay (AID 1963587). Also: nearly all actives have a fitted effect of over 30% in size. Summed up: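 CHO cells stably expressing human HTR2A, plated 18 h, loaded with calcium dye 1 h at 37 C. Agonist mode: compounds added and intracellular calcium fluorescence recorded kinetically for 2 min at 1 sec intervals.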

Assay [12] deals with Muscarinic acetylcholine receptor M1 (Homo sapiens) (UniProt P11229). The assay can be described thus: Cholinergic receptor muscarinic 1 (CHRM1) small molecule antagonists, cell-based qHTS assay (AID 1963588). Also: nearly all actives have a fitted effect of over 40% in size. Put shortly:
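CHRM1-CHO calcium-flux assay, antagonist mode. Cells were seeded 18 h, dye-loaded 1 h at 37 C and given compound for 5 min at RT, then acetylcholine was added at 50nM. FDSS fluorescence was read 3 min; 15 concentrations, three runs.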

Assay [13] has the same target. The assay can be described thus: Cholinergic receptor muscarinic 1 (CHRM1) small molecule agonists, cell-based qHTS assay (AID 1963589). Also: nearly all actives have a fitted effect of over 35% in size. Put shortly: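 Measures agonist-induced intracellular calcium rise. Stable human CHRM1 CHO line, 1 h dye load at 37 C, compounds from DMSO, kinetic fluorescence read.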
In assay [14] the target is Beta-2 adrenergic receptor (Homo sapiens) (UniProt P07550). The assay can be described thus: Adrenergic beta2 receptor (ADRB2) small molecule antagonists, cell-based qHTS assay (AID 1963592). Also: series mostly up to about 92 µM; nearly all actives have a fitted effect of over 50% in size. Put shortly: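 Cells (CHO, stable ADRB2 overexpression) incubated 18-20hr at 37C; compounds added from DMSO; agonist mix (1nM isoproterenol, 100uM IBMX, 25uM Ro-20-1724) added; 0.5hr RT; d2-cAMP and anti-cAMP-cryptate added; 1hr RT; 665/615 nm read.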
Chain of Beta-2 adrenergic receptor (Homo sapiens) (P07550 whole entry, looked up): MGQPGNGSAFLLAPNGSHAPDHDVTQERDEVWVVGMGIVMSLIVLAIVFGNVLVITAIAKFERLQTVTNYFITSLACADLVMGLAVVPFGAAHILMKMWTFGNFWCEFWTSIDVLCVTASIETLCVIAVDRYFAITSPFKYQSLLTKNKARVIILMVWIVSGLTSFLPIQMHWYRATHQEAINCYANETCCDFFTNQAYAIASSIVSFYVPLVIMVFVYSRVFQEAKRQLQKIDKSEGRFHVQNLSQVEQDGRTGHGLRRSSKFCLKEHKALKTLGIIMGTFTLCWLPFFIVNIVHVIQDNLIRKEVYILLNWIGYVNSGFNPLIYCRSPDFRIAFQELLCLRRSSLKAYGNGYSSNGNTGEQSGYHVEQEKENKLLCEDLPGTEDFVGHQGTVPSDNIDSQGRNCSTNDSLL

Assay [15] has as its target D(2) dopamine receptor (Homo sapiens) (UniProt P14416). Description: Dopamine D2 receptor (DRD2) small molecule agonists, cell-based qHTS assay (AID 1963594). Also: nearly all actives have a fitted effect of over 35% in size. Summed up: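 HEK293 cells stably expressing human DRD2, pre-treated with PDE inhibitor Ro20-1724 (0.1 mM final) and compound 10 min at room temperature, then stimulated with NKH477 (200nM […]) for 30 min. cAMP read by HTRF (665/620 nm).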

Assay [16] is described as follows: p53 small molecule agonists, cell-based qHTS assay: qHTS cell viability counter screen (AID 1963581). Also: nearly all actives have a fitted effect of over 45% in size. Summed up: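 Following 5 h attachment, HCT-116 p53RE-bla cells took up compound for 16 h at 37 C; the reporter was read with B/G FRET substrate (2 h RT), and viability then via CellTiter-Glo ATP luminescence.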
Assay [17] can be described thus: cAMP Responsive Elements (CRE) small molecule agonists, cell-based qHTS assay (AID 1963590). Put shortly:
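A CRE-responsive beta-lactamase reporter in HEK 293T cells was used. Treatment ran 3 h at 37 C; detection used LiveBLAzer B/G FRET substrate for 2 h at room temperature.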

The nature of assay [18]: cAMP Responsive Elements (CRE) small molecule antagonists, cell-based qHTS assay (AID 1963591; active = well fitted inhibition curve with a large enough effect in the signal ratio in the repeat runs, not every such curve was filed as active; the % refers to the signal ratio). Put shortly:
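HEK293T cells carrying a CRE-driven beta-lactamase reporter receive compound and NKH477 (0.25 uM final) for 3 h. Fluorescence from LiveBLAzer B/G FRET substrate is read after 2 h at room temperature.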

For assay [19], the target named is D(2) dopamine receptor (Homo sapiens) (UniProt P14416). The assay can be described thus: Dopamine D2 receptor (DRD2) small molecule antagonists, cell-based qHTS assay (AID 1963595; active = well fitted inhibition curve with a large enough effect in the signal ratio in the repeat runs, with a control signal flat; the % refers to the signal ratio). Put shortly: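 Antagonism was scored as restored cAMP in HEK293-DRD2 cells. These cells were stimulated with 200 nM NKH477 and 12 nM quinpirole for 30 min at room temperature, in the presence of 0.1 mM Ro20-1724.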
Chain of D(2) dopamine receptor (Homo sapiens) (P14416 whole entry, looked up): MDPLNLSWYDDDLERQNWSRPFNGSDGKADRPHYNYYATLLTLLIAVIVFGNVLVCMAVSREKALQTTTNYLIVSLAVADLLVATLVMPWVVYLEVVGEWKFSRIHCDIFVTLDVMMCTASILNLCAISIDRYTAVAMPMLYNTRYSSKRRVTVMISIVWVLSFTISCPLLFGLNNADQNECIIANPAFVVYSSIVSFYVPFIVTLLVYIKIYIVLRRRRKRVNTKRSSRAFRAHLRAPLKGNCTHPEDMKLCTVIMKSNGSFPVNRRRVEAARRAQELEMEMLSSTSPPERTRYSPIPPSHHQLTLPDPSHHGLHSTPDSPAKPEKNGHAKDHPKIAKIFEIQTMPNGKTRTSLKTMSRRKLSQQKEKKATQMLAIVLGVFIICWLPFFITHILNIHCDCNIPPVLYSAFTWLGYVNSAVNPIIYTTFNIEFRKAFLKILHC

Assay [20] in a line: p53 small molecule agonists, cell-based qHTS assay with rat liver microsomes (AID 1963578). Summed up:
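With rat liver microsomes and NADPH present (0.5 mg/mL final each), p53RE-bla cells are treated with compound for 16 h at 37 C. LiveBLAzer detection mixture is then applied for 2 h at room temperature in the dark.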

Each structure is given as a SMILES string. Unmarked numbers belong to inactive results. Records with an inconclusive call do not appear. Activity calls are given as the source filed them. Unless noted, calls follow the shape of the full dose curve.

Chain of 5-hydroxytryptamine receptor 2A (Homo sapiens) (P28223 whole entry, looked up): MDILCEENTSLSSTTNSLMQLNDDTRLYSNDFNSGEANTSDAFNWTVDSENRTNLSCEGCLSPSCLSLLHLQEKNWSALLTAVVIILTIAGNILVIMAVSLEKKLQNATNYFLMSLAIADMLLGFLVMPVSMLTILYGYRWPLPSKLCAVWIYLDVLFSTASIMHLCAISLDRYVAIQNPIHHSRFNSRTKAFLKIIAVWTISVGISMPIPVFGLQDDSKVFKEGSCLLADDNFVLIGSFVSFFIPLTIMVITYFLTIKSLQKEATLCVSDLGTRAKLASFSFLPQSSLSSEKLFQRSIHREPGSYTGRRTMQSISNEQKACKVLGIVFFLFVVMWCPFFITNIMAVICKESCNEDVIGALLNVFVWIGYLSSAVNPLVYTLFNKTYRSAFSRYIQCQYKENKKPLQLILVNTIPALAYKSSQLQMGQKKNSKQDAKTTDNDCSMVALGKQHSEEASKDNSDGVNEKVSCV
Chain of KiSS-1 receptor (Homo sapiens) (Q969F8 whole entry, looked up): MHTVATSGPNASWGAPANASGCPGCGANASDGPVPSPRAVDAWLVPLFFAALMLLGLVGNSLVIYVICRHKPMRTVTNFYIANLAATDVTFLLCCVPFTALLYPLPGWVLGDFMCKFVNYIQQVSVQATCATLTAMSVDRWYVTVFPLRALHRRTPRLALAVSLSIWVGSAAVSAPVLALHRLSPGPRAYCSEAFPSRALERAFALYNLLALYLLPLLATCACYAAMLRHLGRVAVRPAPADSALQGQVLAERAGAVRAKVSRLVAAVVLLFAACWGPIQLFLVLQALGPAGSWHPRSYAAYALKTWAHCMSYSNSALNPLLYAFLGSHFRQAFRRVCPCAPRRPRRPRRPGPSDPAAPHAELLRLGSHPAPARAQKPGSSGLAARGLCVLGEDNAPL
Chain of Gonadotropin-releasing hormone receptor (Homo sapiens) (P30968 whole entry, looked up): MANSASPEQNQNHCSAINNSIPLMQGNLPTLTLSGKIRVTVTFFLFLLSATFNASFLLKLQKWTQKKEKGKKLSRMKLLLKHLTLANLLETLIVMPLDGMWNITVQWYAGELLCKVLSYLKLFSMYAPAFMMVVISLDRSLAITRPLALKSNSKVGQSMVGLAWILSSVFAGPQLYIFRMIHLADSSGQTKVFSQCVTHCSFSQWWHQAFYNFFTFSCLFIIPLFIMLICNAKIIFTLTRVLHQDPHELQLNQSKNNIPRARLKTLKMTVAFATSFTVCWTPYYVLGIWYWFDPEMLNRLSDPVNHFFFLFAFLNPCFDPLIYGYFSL
Chain of Muscarinic acetylcholine receptor M1 (Homo sapiens) (P11229 whole entry, looked up): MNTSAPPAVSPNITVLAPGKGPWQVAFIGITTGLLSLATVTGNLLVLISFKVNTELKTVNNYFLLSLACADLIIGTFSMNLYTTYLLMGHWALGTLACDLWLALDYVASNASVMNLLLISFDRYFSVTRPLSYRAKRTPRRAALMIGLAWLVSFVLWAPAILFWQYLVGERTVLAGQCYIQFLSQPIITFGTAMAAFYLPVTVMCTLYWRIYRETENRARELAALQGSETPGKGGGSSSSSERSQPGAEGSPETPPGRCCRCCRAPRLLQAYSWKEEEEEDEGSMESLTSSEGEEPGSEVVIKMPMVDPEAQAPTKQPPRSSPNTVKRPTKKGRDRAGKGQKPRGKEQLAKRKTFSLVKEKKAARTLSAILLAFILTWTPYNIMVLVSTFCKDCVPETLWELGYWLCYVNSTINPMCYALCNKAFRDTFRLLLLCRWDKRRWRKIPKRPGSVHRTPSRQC

Take `C=CC[C@]1(O)CC[C@H]2[C@@H]3CCC4=CC(=O)CCC4=C3C=C[C@@]21C`: the Potency entry in assay [1], in assay [2], in assay [3], in assay [4], in [5] and in assay [6] was “inactive” each time. For the same compound, the Potency entry in assay [7], in assay [8], in assay [9], in [10], in assay [11] and in assay [12] was “inactive” throughout. Moreover, the Potency entry in assay [13], in assay [14] and in assay [15] was “inactive” each time.
Take `COP(=O)(OC)Oc1ccc([N+](=O)[O-])cc1`: the Potency result in assay [1], in assay [2], in assay [3], in assay [4], in [5] and in [7] was “inactive” each time. The Potency result in assay [16], in [9], in assay [10], in assay [11], in [12] and in assay [17] was “inactive” throughout. In addition, the Potency result in [18], in [15] and in assay [19] was “inactive” throughout. Also, the Potency in [6] was 3.24 µM (active).
As to `COc1ccc2c(c1OC)CN1CCc3cc4c(cc3C1C2)OCO4` (stereo not drawn), the Potency result in [1], in assay [2], in assay [3], in [4], in assay [5] and in assay [6] was “inactive” in each case. The Potency result in assay [7], in assay [8], in assay [16], in assay [9], in assay [11] and in [12] was “inactive” in each case. In addition, the Potency result in assay [13], in [18] and in assay [19] was “inactive” each time.
As to `Clc1ccc(-c2ccccc2)cc1`, the Potency entry in assay [1], in [2], in assay [3], in assay [4], in [5] and in assay [20] was “inactive” throughout. For the same compound, the Potency entry in assay [7], in assay [8], in assay [16], in assay [9], in assay [10] and in assay [11] was “inactive” each time. Further, the Potency result in [12], in [13], in assay [17], in [18], in [15] and in [19] was “inactive” throughout.
On to `O=[N+]([O-])c1cccc2cccnc12`, for which the Potency result in assay [1], in assay [2], in assay [3], in assay [4], in [5] and in assay [20] was “inactive” in each case. The Potency result in assay [7], in [8], in assay [16], in assay [9], in [10] and in assay [11] was “inactive” in each case. Besides, the Potency result in [12], in [13], in assay [17], in assay [18], in assay [14] and in [19] was “inactive” in each case.
Turning to `C=CCOC(=O)C(C)(C)OC(=O)c1cc(-n2c(=O)cc(C(F)(F)F)n(C)c2=O)ccc1Cl`, the Potency entry in assay [1], in assay [2], in [3], in [4], in assay [5] and in assay [20] was “inactive” in each case. The Potency entry in assay [7], in assay [8], in [16], in assay [9], in assay [10] and in [11] was “inactive” in each case. Besides, the Potency entry in assay [12], in [13], in assay [17], in assay [14], in assay [15] and in assay [19] was “inactive” in each case.
With `CCCCC(CC)COC(=O)OOC(C)(C)C` (stereo not drawn), the Potency result in assay [1], in assay [2], in [3], in [4], in assay [5] and in assay [6] was “inactive” throughout. The Potency entry in assay [8], in assay [16], in assay [9], in assay [10], in assay [11] and in assay [12] was “inactive” each time. Moreover, the Potency entry in assay [13], in assay [17], in assay [18], in assay [14], in [15] and in assay [19] was “inactive” in each case.
